The values below come from publication PMC11006913.

Numbering of substitutions follows the chain as printed.

Holding throughout (test): PBM; 200 nM protein, PBS
Holding throughout (conditions): dsDNA, one strand shown

Assay [1] has as its target NKX2-5 (Homo sapiens, UniProt P52952 125-210, R139K).
Assay [2] deals with T1, NKX2-4 (Homo sapiens, UniProt Q9H2Z4 175-261, P217L).
T1 sequence: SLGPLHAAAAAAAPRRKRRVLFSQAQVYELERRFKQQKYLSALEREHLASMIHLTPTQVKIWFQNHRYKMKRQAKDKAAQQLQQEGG

Assay [3] concerns the target T2, NKX2-4 (Homo sapiens, UniProt Q9H2Z4 175-261, T231S).
T2 sequence: T1 sequence with L43P, T57S

Assay [4] concerns the target T3, NKX2-6 (Homo sapiens, UniProt A6NCS4 118-204, R150C).
T3 sequence: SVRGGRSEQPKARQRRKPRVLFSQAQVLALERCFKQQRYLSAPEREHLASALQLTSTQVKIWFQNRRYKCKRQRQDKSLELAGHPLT

Assay [5] deals with T4, NKX2-6 (Homo sapiens, UniProt A6NCS4 118-204).
T4 sequence: T3 sequence with C33R

Assay [6] addresses T5, NKX2-6 (Homo sapiens, UniProt A6NCS4 118-204, F151L).
T5 sequence: T3 sequence with C33R, F34L

The target of assay [7] is NKX3-2 (Homo sapiens, UniProt P78367 192-278, P234S).
The target of assay [8] is NKX2-5 (Homo sapiens, UniProt P52952 125-210).
Assay [9] has as its target NKX3-2 (Homo sapiens, UniProt P78367 192-278).
The target of assay [10] is T6, NKX2-4 (Homo sapiens, UniProt Q9H2Z4 175-261).
T6 sequence: T1 sequence with L43P

Assay [11] concerns the target T7, NKX2-4 (Homo sapiens, UniProt Q9H2Z4 175-261, R246Q).
T7 sequence: T1 sequence with L43P, R72Q

Assay [12] has as its target T8, VENTX (Homo sapiens, UniProt O95231 78-163, R121Q).
T8 sequence: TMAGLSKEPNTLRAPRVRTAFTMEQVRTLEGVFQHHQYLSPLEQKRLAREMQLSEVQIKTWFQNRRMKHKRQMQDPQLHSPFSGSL

Assay [13] addresses T9, VENTX (Homo sapiens, UniProt O95231 78-163).
T9 sequence: T8 sequence with Q44R

The target in assay [14] is T10, VENTX (Homo sapiens, UniProt O95231 78-163, Y115F).
T10 sequence: T8 sequence with Y38F, Q44R

Assay [15] deals with ALX1 (Homo sapiens, UniProt Q15699 118-204, L144V).
Assay [16] has as its target ALX1 (Homo sapiens, UniProt Q15699 118-204, L144R).
For assay [17], the target named is ALX1 (Homo sapiens, UniProt Q15699 118-204).
Sequence of ALX1 (Homo sapiens, UniProt Q15699 118-204) (Q15699 118-204): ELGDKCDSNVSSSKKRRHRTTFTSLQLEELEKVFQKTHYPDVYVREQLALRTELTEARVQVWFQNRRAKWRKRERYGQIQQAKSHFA

Sequence of NKX2-5 (Homo sapiens, UniProt P52952 125-210, R139K) (P52952 125-210 R139K): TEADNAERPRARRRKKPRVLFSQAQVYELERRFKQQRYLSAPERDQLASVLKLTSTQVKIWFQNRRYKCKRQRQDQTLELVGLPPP
Sequence of NKX2-5 (Homo sapiens, UniProt P52952 125-210) (P52952 125-210): as the sequence (P52952 125-210 R139K) above, with K15R counted along it
Sequence of NKX3-2 (Homo sapiens, UniProt P78367 192-278, P234S) (P78367 192-278 P234S): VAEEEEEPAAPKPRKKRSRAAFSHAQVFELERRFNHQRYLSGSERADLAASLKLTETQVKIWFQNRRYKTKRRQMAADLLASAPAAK
Sequence of NKX3-2 (Homo sapiens, UniProt P78367 192-278) (P78367 192-278): as the sequence (P78367 192-278 P234S) above, with S43P counted along it
Sequence of ALX1 (Homo sapiens, UniProt Q15699 118-204, L144V) (Q15699 118-204 L144V): as the sequence (Q15699 118-204) above, with L27V counted along it
Sequence of ALX1 (Homo sapiens, UniProt Q15699 118-204, L144R) (Q15699 118-204 L144R): as the sequence (Q15699 118-204) above, with L27R counted along it

With AAGTGGAC, the binding signal with NKX2-5 [1] was 12.5 upbm affinity estimate (log intensity, higher = more binding, comparable within an allelic series); in the assay with NKX2-4 [2] it was 12.4 upbm affinity estimate (log intensity, higher = more binding, comparable within an allelic series); in the assay with NKX2-4 [3] it was 12.9 upbm affinity estimate (log intensity, higher = more binding, comparable within an allelic series); in the assay with NKX2-6 [4], 11.8 upbm affinity estimate (log intensity, higher = more binding, comparable within an allelic series); in the assay with NKX2-6 [5], 13.4 upbm affinity estimate (log intensity, higher = more binding, comparable within an allelic series); in the assay with NKX2-6 [6], 10.4 upbm affinity estimate (log intensity, higher = more binding, comparable within an allelic series). For the same sequence, the binding signal is 12.7 upbm affinity estimate (log intensity, higher = more binding, comparable within an allelic series) with NKX3-2 [7]; 12.4 upbm affinity estimate (log intensity, higher = more binding, comparable within an allelic series) in the assay with NKX2-5 [8]; 12.8 upbm affinity estimate (log intensity, higher = more binding, comparable within an allelic series) with NKX3-2 [9].
Take GCACTTGA: the binding signal in the assay with NKX2-5 [1] is 13.2 upbm affinity estimate (log intensity, higher = more binding, comparable within an allelic series); with NKX2-4 [2] it was 12.8 upbm affinity estimate (log intensity, higher = more binding, comparable within an allelic series); with NKX2-4 [3], 13.2 upbm affinity estimate (log intensity, higher = more binding, comparable within an allelic series); with NKX2-4 [10], 12.6 upbm affinity estimate (log intensity, higher = more binding, comparable within an allelic series); in the assay with NKX2-6 [4], 12.1 upbm affinity estimate (log intensity, higher = more binding, comparable within an allelic series); with NKX2-6 [5] it was 13.9 upbm affinity estimate (log intensity, higher = more binding, comparable within an allelic series). In addition, the binding signal with NKX2-4 [11] is 13.4 upbm affinity estimate (log intensity, higher = more binding, comparable within an allelic series); in the assay with NKX2-6 [6], 11.4 upbm affinity estimate (log intensity, higher = more binding, comparable within an allelic series); with NKX2-5 [8] it was 13.1 upbm affinity estimate (log intensity, higher = more binding, comparable within an allelic series).
With CGGTGCAG, the binding signal with NKX2-5 [1] is 8.83 upbm affinity estimate (log intensity, higher = more binding, comparable within an allelic series); in the assay with NKX2-4 [2], 9.49 upbm affinity estimate (log intensity, higher = more binding, comparable within an allelic series); with NKX2-4 [3], 9.46 upbm affinity estimate (log intensity, higher = more binding, comparable within an allelic series); in the assay with NKX2-4 [10], 9.46 upbm affinity estimate (log intensity, higher = more binding, comparable within an allelic series); with NKX2-4 [11] it was 9.48 upbm affinity estimate (log intensity, higher = more binding, comparable within an allelic series); with NKX2-5 [8], 8.91 upbm affinity estimate (log intensity, higher = more binding, comparable within an allelic series).
Turning to GCGACGCC, the binding signal in the assay with NKX2-5 [1] is 8.87 upbm affinity estimate (log intensity, higher = more binding, comparable within an allelic series); with VENTX [12] it was 8.02 upbm affinity estimate (log intensity, higher = more binding, comparable within an allelic series); in the assay with VENTX [13], 8.21 upbm affinity estimate (log intensity, higher = more binding, comparable within an allelic series); in the assay with VENTX [14], 8.16 upbm affinity estimate (log intensity, higher = more binding, comparable within an allelic series); with NKX2-5 [8] it was 8.83 upbm affinity estimate (log intensity, higher = more binding, comparable within an allelic series).
In the case of CTCAAGTA, the binding signal is 12.7 upbm affinity estimate (log intensity, higher = more binding, comparable within an allelic series) with NKX2-5 [1]; 12.7 upbm affinity estimate (log intensity, higher = more binding, comparable within an allelic series) with NKX2-4 [2]; 13.1 upbm affinity estimate (log intensity, higher = more binding, comparable within an allelic series) in the assay with NKX2-4 [3]; 12.6 upbm affinity estimate (log intensity, higher = more binding, comparable within an allelic series) with NKX2-4 [10]; 11.8 upbm affinity estimate (log intensity, higher = more binding, comparable within an allelic series) in the assay with NKX2-6 [4]; 13.6 upbm affinity estimate (log intensity, higher = more binding, comparable within an allelic series) with NKX2-6 [5]. Also, the binding signal is 13.3 upbm affinity estimate (log intensity, higher = more binding, comparable within an allelic series) with NKX2-4 [11]; 10.8 upbm affinity estimate (log intensity, higher = more binding, comparable within an allelic series) in the assay with NKX2-6 [6]; 12.6 upbm affinity estimate (log intensity, higher = more binding, comparable within an allelic series) in the assay with NKX2-5 [8].
On to ATAATGGG, for which the binding signal in the assay with NKX2-5 [1] was 10.9 upbm affinity estimate (log intensity, higher = more binding, comparable within an allelic series); with VENTX [12], 11.4 upbm affinity estimate (log intensity, higher = more binding, comparable within an allelic series); in the assay with VENTX [13] it was 12.4 upbm affinity estimate (log intensity, higher = more binding, comparable within an allelic series); with VENTX [14] it was 11.4 upbm affinity estimate (log intensity, higher = more binding, comparable within an allelic series); with NKX2-5 [8], 11 upbm affinity estimate (log intensity, higher = more binding, comparable within an allelic series).
As to TCAAGTGA, the binding signal with NKX2-5 [1] was 12.5 upbm affinity estimate (log intensity, higher = more binding, comparable within an allelic series); with NKX2-4 [2] it was 12.5 upbm affinity estimate (log intensity, higher = more binding, comparable within an allelic series); in the assay with NKX2-4 [3], 13 upbm affinity estimate (log intensity, higher = more binding, comparable within an allelic series); with NKX2-4 [10], 12.4 upbm affinity estimate (log intensity, higher = more binding, comparable within an allelic series); with NKX2-6 [4] it was 11.7 upbm affinity estimate (log intensity, higher = more binding, comparable within an allelic series); with NKX2-6 [5], 13.5 upbm affinity estimate (log intensity, higher = more binding, comparable within an allelic series). The binding signal with NKX2-4 [11] was 13.1 upbm affinity estimate (log intensity, higher = more binding, comparable within an allelic series); with NKX2-6 [6], 10.5 upbm affinity estimate (log intensity, higher = more binding, comparable within an allelic series); with NKX2-5 [8], 12.4 upbm affinity estimate (log intensity, higher = more binding, comparable within an allelic series).
For CCGGTGGC, the binding signal with NKX2-5 [1] was 8.61 upbm affinity estimate (log intensity, higher = more binding, comparable within an allelic series); with VENTX [12], 7.92 upbm affinity estimate (log intensity, higher = more binding, comparable within an allelic series); with VENTX [13] it was 8.15 upbm affinity estimate (log intensity, higher = more binding, comparable within an allelic series); in the assay with VENTX [14] it was 8 upbm affinity estimate (log intensity, higher = more binding, comparable within an allelic series); in the assay with ALX1 [15], 6.52 upbm affinity estimate (log intensity, higher = more binding, comparable within an allelic series); in the assay with ALX1 [16], 6.41 upbm affinity estimate (log intensity, higher = more binding, comparable within an allelic series). The binding signal with ALX1 [17] is 6.47 upbm affinity estimate (log intensity, higher = more binding, comparable within an allelic series); in the assay with NKX2-5 [8], 8.93 upbm affinity estimate (log intensity, higher = more binding, comparable within an allelic series).
